SMILES strings stand for the structures. Results filed as inconclusive are left out. Unmarked numbers belong to inactive results. Calls of active or inactive are those of the source. Calls follow the shape of the dose curve; as a rule, active = well fitted inhibition curve with a large enough effect in the repeat runs; inconclusive = weak or mixed curves; inactive = no such curve, though single readings can be large or run the other way.
% is scaled to controls: 0 for no effect and ±100 for the full control effect; potency is read from the fitted curve at half-maximal effect.

Chain of Cytochrome P450 2C9 (Homo sapiens) (P11712 whole entry, looked up): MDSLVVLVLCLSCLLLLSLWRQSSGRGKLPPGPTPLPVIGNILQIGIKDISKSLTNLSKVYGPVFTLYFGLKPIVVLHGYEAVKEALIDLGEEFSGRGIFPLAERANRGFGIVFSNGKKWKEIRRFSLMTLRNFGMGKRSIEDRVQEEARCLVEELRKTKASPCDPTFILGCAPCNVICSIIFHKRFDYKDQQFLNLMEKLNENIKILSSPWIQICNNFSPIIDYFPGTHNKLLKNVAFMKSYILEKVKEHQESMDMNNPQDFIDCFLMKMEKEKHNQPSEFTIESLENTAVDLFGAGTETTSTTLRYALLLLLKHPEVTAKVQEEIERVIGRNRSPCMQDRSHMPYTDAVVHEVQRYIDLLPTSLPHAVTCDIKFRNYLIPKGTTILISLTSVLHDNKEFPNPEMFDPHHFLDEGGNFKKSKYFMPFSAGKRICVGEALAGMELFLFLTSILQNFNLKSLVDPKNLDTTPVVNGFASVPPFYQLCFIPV

This experiment addresses Cytochrome P450 2C9 (Homo sapiens) (UniProt P11712). The experiment in a line: Cytochrome P450 Family 2 Subfamily C Member 9 (CYP2C9) small molecule antagonists: luciferase reporter qHTS assay (AID 1671198). Also: nearly all actives have a fitted effect of over 50% in size. As to conditions: P450-Glo CYP2C9 enzyme assay, luciferin luminescence; series mostly up to 115 µM; activity change, negative = inhibition: at the top concentration. An excerpt: U.S. Tox21 Program National Center for Advancing Translational Sciences [NCATS] U.S. Environmental Protection Agency [EPA] National Institutes of Environmental Health Sciences [NIEHS] National Toxicology Program [NTP] U.S. Food and Drug Administration [FDA] Tox21 Assay Overview: Cytochrome P450 (CYP) enzymes are membrane-bound hemeproteins that play a key role in metabolism of drugs and xenobiotics. Evaluation of the effect of chemicals on CYP isozymes is useful to minimize the adverse drug reactions and toxicities in drug development process. Tox21 chemicals were tested for their effect on CYP enzyme activities by using P450-Glo (TM) screening systems (Promega Corporation, Madison, WI). These systems provide a luminescent method containing proluciferin substrates and are converted to luciferin products by CYP isozymes. The luciferin products formed are detected with a luciferin detection reagent, and the amount of light produced is proportional to CYP activity. P450-Glo (TM) CYP2C9 screening system (Catalog. No. V9790) was used to detect the compounds that interfere in CYP2C9 activity.
Tox21 Assay Protocol Summary: Two ul of enzyme-substrate mix was dispensed into medium binding white/solid 1536-well plates (Greiner Bio-One North America Inc., Monroe, NC) using a BioRaptr Flying Reagent Dispenser (FRD, Beckman Coulter, Brea, CA). […] The assay plates were incubated at room temperature for 10 min. Then 2 ul of NADPH regeneration solution was added to each well of the assay plates using an FRD and incubated at 37C for 1 h. The reaction was stopped by adding 4 ul of detection reagent using an FRD and after 20 min incubation at room temperature the luminescence signal was measured using a ViewLux plate reader (Perkin Elmer, Shelton, CT). Data were expressed as relative luminescence units.
A general note: Reporter assays use an easily measured gene product as a stand-in for the process of interest.
Regarding `Cc1ccccc1C(=O)O`, the “activity change, negative = inhibition” value is -4.45%.

As for `COC(C(=O)O)c1ccccc1` (stereo not given), the “activity change, negative = inhibition” value was -12.4%.

Regarding `CC(C)[N+](C)(C)CC(O)COc1cccc2ccccc12` (stereo not given), the “activity change, negative = inhibition” value was 4.17% [at 53 µM].

For `OC[C@H]1O[C@@H]2O[C@H]3[C@H](O)[C@@H](O)[C@@H](O[C@H]4[C@H](O)[C@@H](O)[C@@H](O[C@H]5[C@H](O)[C@@H](O)[C@@H](O[C@H]6[C@H](O)[C@@H](O)[C@@H](O[C@H]7[C@H](O)[C@@H](O)[C@@H](O[C@H]8[C@H](O)[C@@H](O)[C@@H](O[C@H]9[C@H](O)[C@@H](O)[C@@H](O[C@H]1[C@H](O)[C@H]2O)O[C@@H]9CO)O[C@@H]8CO)O[C@@H]7CO)O[C@@H]6CO)O[C@@H]5CO)O[C@@H]4CO)O[C@@H]3CO`, the “activity change, negative = inhibition” value was -7.46% [at 53 µM].

Take `OCCCCCCO`: the Potency is 40.4 µM (active).

`CC1=CC(=O)CCC1`: the “activity change, negative = inhibition” value was -11.1%.

For the molecule `CC(O)CN(CCCN(C)C)CCCN(C)C` (stereo not given), the “activity change, negative = inhibition” value was -8.22%.

Consider `O=C1CC2(CCCC2)CC(=O)N1`, for which the “activity change, negative = inhibition” value was 0.0509% [at 53 µM].

`NCCNC(=O)c1ccc(Cl)cn1`: the “activity change, negative = inhibition” value was 2.64% [at 53 µM].

`C=C(C)[C@H]1CC=C(C)CC1`: the “activity change, negative = inhibition” value was -6.99%.

For `CCN1CCN(c2cc3c(cc2F)c(=O)c(C(=O)O)cn3C2CC2)CC1`, the “activity change, negative = inhibition” value is 7.89% [at 53 µM].

Regarding `CCC(C(=O)NC(N)=O)c1ccccc1` (stereo not given), the “activity change, negative = inhibition” value is -6.91%.

As for `CCCOc1ccccc1-c1nc2n[nH]nc2c(=O)[nH]1`, the “activity change, negative = inhibition” value is -6.51% [at 53 µM].

As to `CN(C)CCn1nnnc1SCC1=C(C(=O)O)N2C(=O)[C@@H](NC(=O)Cc3csc(N)n3)[C@H]2SC1`, the “activity change, negative = inhibition” value was -19.6% [at 53 µM].

As for `NC(=S)Nc1cccc2ccccc12`, the activity change, negative = inhibition was -2.82% [at 10.5 µM].

Consider `c1ccc2cnncc2c1`, for which the “activity change, negative = inhibition” value is -5.61%.

For `Cc1cc(C)c(NC(=O)CN(CC(=O)O)CC(=O)O)c(C)c1Br`, the “activity change, negative = inhibition” value is -2.86% [at 53 µM].

On to `O=C(CCOCCOCCOCCOCCC(=O)Nc1c(I)cc(I)c(C(=O)O)c1I)Nc1c(I)cc(I)c(C(=O)O)c1I`, for which the “activity change, negative = inhibition” value was 9.31% [at 53 µM].

As for `Oc1ccc2c(c1)OC[C@@H](N1CCC(O)(c3ccc(F)cc3)CC1)[C@H]2O`, the Potency was 13.8 µM (active).

In the case of `CCCCc1ccc(N)cc1`, the Potency is 44.8 µM (active).

As for `Cc1onc(-c2ccccc2)c1-c1ccc(S(N)(=O)=O)cc1`, the Potency was 13.8 µM (active).

Regarding `CCCCCCCCCCCCCCC`, the “activity change, negative = inhibition” value was -8.9%.

As to `OCc1ccccn1`, the “activity change, negative = inhibition” value is -6.79% [at 53 µM].

For the molecule `O=C(O)C1CCC1`, the “activity change, negative = inhibition” value is 14.4% [at 53 µM].

With `CCO[Si](C)(OCC)OCC`, the “activity change, negative = inhibition” value was -6.92%.

For `O=C1C(CCS(=O)c2ccccc2)C(=O)N(c2ccccc2)N1c1ccccc1` (stereo not given), the Potency was 30.9 µM (active).

Take `CC(C)c1ccc2oc3nc(N)c(C(=O)O)cc3c(=O)c2c1`: the Potency was 13.8 µM (active).

For the molecule `c1cc(CN2CCCCC2)cc(OCCCNc2nc3ccccc3s2)c1`, the “activity change, negative = inhibition” value is -18.8% [at 53 µM].

For the molecule `C=C(C)C(=O)OCCCCCCCCCCCCCCCCCC`, the activity change, negative = inhibition is -1.15% [at 23.6 µM].

For `C[C@H](O)C(=O)Nc1c(I)c(C(=O)NC(CO)CO)c(I)c(C(=O)NC(CO)CO)c1I`, the “activity change, negative = inhibition” value was 6.75% [at 53 µM].

For `COc1cc(CCC(C)=O)ccc1O`, the “activity change, negative = inhibition” value was -1.7%.

Take `C/C=C1\C(=O)C[C@H]2[C@@H]3CCC4=CC(=O)CC[C@]4(C)[C@H]3CC[C@]12C`: the Potency was 15.6 µM (active).

On to `CO[Si](OC)(OC)OC`, for which the “activity change, negative = inhibition” value was -1.98%.

`CCCCCCCCCCCl`: the “activity change, negative = inhibition” value was -0.508%.

In the case of `CCCCCCC(CCCCCCCCCCC(=O)OCC(COC(C)=O)OC(C)=O)OC(C)=O` (stereo not given), the Potency was 2.45 µM (active).

In the case of `O=[N+]([O-])c1ccc(CCO)cc1`, the “activity change, negative = inhibition” value is 2.03%.

In the case of `N#CCN(CC#N)CCN(CC#N)CC#N`, the “activity change, negative = inhibition” value is -13.1%.

For the molecule `Cc1cc(C)cc(OCC2CNC(=O)O2)c1` (stereo not given), the “activity change, negative = inhibition” value was 1.97% [at 53 µM].

Turning to `C=C[Si](OC)(OC)OC`, the “activity change, negative = inhibition” value is -0.622%.

As for `CCCCCCCCCCCCCCCCCC(=O)OCCCCCCCCCCCCCC(C)C`, the “activity change, negative = inhibition” value is 3.58%.
